This note sets out measurements from PubChem BioAssay AID893 (National Center for Advancing Translational Sciences (NCATS), 2007).

The whole screen tested about 75,000 compounds, of which about 5,700 (7.6%) were called active. A call without a number means that no potency is given here. Another 7% or so got no clear call; they are omitted. This is one part of a sample in which actives are shown more often than they occur. The call rests on the fitted dose curve; in most records, active means well fitted inhibition curve with a large enough effect; inconclusive means small, poorly fitted or top-dose-only effect; inactive means no such curve, though single readings can be large or run the other way.
Potency means the concentration at half of the fitted maximal effect.

The target of this experiment is 3-hydroxyacyl-CoA dehydrogenase type-2 (Homo sapiens) (UniProt Q99714). Put plainly: qHTS Assay for Inhibitors of HSD17B4, hydroxysteroid (17-beta) dehydrogenase 4.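 Further: the protocol describes HADH2 (HSD17B10) and not the HSD17B4 of the title; nearly all actives have a fitted effect of over 70% in size.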 As to conditions: recombinant HSD17B10, NADH fluorescence kinetic; series mostly up to 57.1 µM. The method, boiled down:
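His-tagged E. coli-expressed HADH2 at 20 nM in 100 mM Tris-HCl pH 9.0 with 0.01 % Tween-20, preincubated 15 min with compound at room temperature. Reaction with 1 mM NAD+ and 90 uM beta-hydroxybutyryl coenzyme A; NADH fluorescence (360/450 nm) read kinetically over 4 min, last minus first point.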
On the technique in general: In qHTS, concentration-response curves come from the screen itself.
Regarding `COC(=O)c1ccc(C(NC(=O)OCc2ccccc2)/C(C)=C/[C@@H](C)C(=O)NCc2cc(C)on2)cc1` (some centres undefined), the Potency entry is “inactive”.
Consider `CN(C)/C=N/c1cc(=O)n(C)c(=O)n1CC1CC1`, for which the Potency entry was “inactive”.
Same read-out and setting: the value for `COc1ccc(Br)cc1S(=O)(=O)N1CCN=C1C` was “inactive”; that for `COCCCN(C(=O)Cn1ncc2c(=O)oc3ccc(C)cc3c21)C(C)c1ccncc1` (centres undefined) was “inactive”.
Same read-out and setting: next, `O=C(O)Cc1ccc(NC(=O)c2cccs2)cc1`: “inactive”; `COc1c(C(C)C)oc2cc3oc(=O)ccc3cc12`: “inactive”.
For `CCC(=NC1CC(C)(C)NC(C)(C)C1)C1=C(O)CC(C)(C)CC1=O`, the Potency entry is “inactive”.
The same measure, in the same setting: next, `Cc1cccc(NC(=O)CSc2nc3c(c(=O)[nH]2)CCC3)c1C`: “inactive”; `COC(=O)N1CCC2(CCCN(Cc3ccccc3OC)C2)CC1`: “inactive”.
In the case of `COC(=O)c1cn(C)c2ccc(S(=O)(=O)N3CC(C)CC(C)C3)cc2c1=O` (centres undefined), the Potency entry was “inactive”.
For the molecule `O=C(CC1Nc2ccccc2NC1=O)Nc1ccccc1` (centres undefined), the Potency was 25.1 µM (active).
On the same count and under the same terms, the value for `CCS(=O)(=O)N1CCN(C(=O)c2cccs2)CC1` was “inactive”; that for `C=CCOC(=O)COCCC(C)C` was “inactive”; that for `Cn1c(=O)n(C)c(=O)n(CC(=O)N2CCCCC2)c1=O` was “inactive”.
The same measure, in the same setting: next, `CCOc1ccc(CCNC(=O)C2CCN(c3ccc(N4CCOCC4)nn3)CC2)cc1OCC`: 25.1 µM (active); `Cc1ccc(-n2nc(-c3ccco3)cc2C(=O)NCc2cccnc2)cc1`: “inactive”; `O=C1Nc2ccccc2C12Nc1ccccc1S2` (centres undefined): “inactive”.
`COc1ccc(OC)c(C(=O)c2coc3ccc(O)c(CN4CCOCC4)c23)c1`: the Potency result was “inactive”.
On the same count and under the same terms, next, `c1ccc(CSc2nnc(-c3ccco3)c(-c3ccco3)n2)cc1`: 10 µM (active); `CCOC(=O)Cc1csc(NC(=O)Nc2ccccc2)n1`: “inactive”.
Still for that read-out and setting: next, `COc1ccc2nc(NC3=NCN(CC4CCCO4)CN3)nc(C)c2c1` (centres undefined): 31.6 µM (active).
On the same count and under the same terms, next, `Cc1cccc(CNc2cc(-c3ccccc3Cl)ncn2)c1`: “inactive”; `COc1ccc(N2CCN(C(c3cc4ccc(C)cc4[nH]c3=O)c3nnnn3C3CCCC3)CC2)cc1` (centres undefined): “inactive”.
In the case of `CN1CCN(Cc2c(O)ccc3c2oc(=O)c2ccccc23)CC1`, the Potency entry is “inactive”.
The same measure, in the same setting: the value for `Cc1ccc(Cn2c(C)nc3c(c2=O)c2nc4ccccc4nc2n3Cc2ccco2)cc1` was 25.1 µM (active); that for `COc1ccc(CCNC(=O)c2ccco2)cc1` was “inactive”; that for `O=C(NC1CCN(Cc2ccccc2)CC1)c1ccccc1F` was “inactive”.
Take `COc1cccc(Cn2c(=O)c(CCc3ccccc3)nc3cnc(N(C)C)nc32)c1`: the Potency was 25.1 µM (active).
The same measure, in the same setting: next, `Cc1c(S(=O)(=O)O)oc2c1C(=O)C(=O)c1c-2ccc2c1CCCC2(C)C`: 10 µM (active); `CCOC(=O)c1ccc(N2C(=O)CC(Sc3nc(O)c(CC)c(=O)[nH]3)C2=O)cc1` (centres undefined): “inactive”.
The same measure, in the same setting: the value for `COc1ccc(N(CC(=O)NC(C)(C)C)C(=O)c2ccco2)cc1` was “inactive”; that for `O=c1c2cc3c(=O)n(CC4CCCO4)c(=O)c3cc2c(=O)n1CC1CCCO1` (centres undefined) was “inactive”; that for `COC(=O)C1C(=O)CC(C)(O)C(C(=O)OC)C1c1ccc2c(c1)OCO2` (centres undefined) was “inactive”.
Regarding `O=C(CCN1C(=O)c2ccccc2C1=O)NCCN1CCOCC1`, the Potency entry is “inactive”.
Consider `CCOC(=O)n1c(SCC(=O)N(CC)CC)nc2ccccc21`, for which the Potency entry is “inactive”.
Turning to `O=C(Cn1c(=O)sc2ccccc21)Nc1nc2c(s1)CCCC2`, the Potency entry was “inactive”.
On to `O=C(COc1ccc(S(=O)(=O)NCCc2ccccc2)cc1)N1CCCC1`, for which the Potency result was “inactive”.
Still for that read-out and setting: the value for `COc1ccc(CC(=O)Nc2ccc(-c3nnc(-c4ccccc4)o3)cc2)cc1` was 12.6 µM (active); that for `COc1ccccc1OCCOc1ccc(/C=N/n2cnnc2)cc1` was “inactive”; that for `CCc1nc2ccccc2n(CCOCCOCCn2c(=O)c(CC)nc3ccccc32)c1=O` was “inactive”.
`N#Cc1nc(-c2ccc(OCc3ccccc3)cc2)oc1NCCCN1CCOCC1`: the Potency is 25.1 µM (active).
Still for that read-out and setting: the value for `Cc1ccc(S(=O)(=O)N2CC(=O)Nc3ccccc32)cc1C` was “inactive”.
`CO[C@H]1COC(=O)[C@@H](C)NC(=O)C/C=C\[C@@H](C)[C@H](OC)COC(=O)C/C=C\[C@@H]1C`: the activity change, negative = inhibition is -0.943% [at 11.4 µM] (inactive).
In the case of `CCOc1ccc(CNC(=O)C2CCC(=O)N2C2CCCC2)cc1OC` (centres undefined), the Potency entry is “inactive”.
Consider `CCOc1nc(OCC)nc(-n2cc(-c3ccccc3)nn2)n1`, for which the Potency result was “inactive”.
The same measure, in the same setting: the value for `COc1ccccc1-c1nnc(SCC(=O)Nc2ccccc2)o1` was “inactive”; that for `COc1ccc(-c2nc3cnc(Oc4ccccc4)nc3n(Cc3cccs3)c2=O)cc1` was 12.6 µM (active); that for `COc1ccccc1CCn1c(=O)c(-c2cn(C)c3ccccc23)nc2cncnc21` was “inactive”.
Take `Cc1ccc(NC(=O)CCNS(=O)(=O)c2ccc3c(c2)oc(=O)n3C)cc1C`: the Potency entry is “inactive”.
Still for that read-out and setting: the value for `CCOC(=O)N1CCC(NC(=O)c2cnn3ccccc23)CC1` was 31.6 µM (active); that for `Cc1ccc(CNC(=O)C2CCCN(S(C)(=O)=O)C2)cc1` (centres undefined) was “inactive”; that for `COC(=O)[C@@]1(Cc2ccccc2)[C@H]2c3cc(C(=O)N(C)C)n(CCSCCO)c3C[C@H]2CN1C(=O)c1ccccc1` was “inactive”.
Still for that read-out and setting: next, `CN(CCOc1ccc(CC2SC(=O)NC2=O)cc1)c1ccccn1` (centres undefined): 31.6 µM (active).
In the case of `COC(=O)C(C(=O)OC)[C@@H]1CCCC(=O)C1`, the activity change, negative = inhibition was 8.89% [at 11.4 µM] (inactive).
With `COc1ccc(CCNC(=O)C2CCN(c3nn4c(=O)cc(C)nc4s3)CC2)cc1OC`, the Potency entry was “inactive”.
On the same count and under the same terms, the value for `Cc1ccnc(N2CCCC(C(=O)Nc3cc(F)ccc3C)C2)n1` (centres undefined) was 25.1 µM (active).
Still for that read-out and setting: the value for `CCCCCCN(C(=O)CCCCCN1C(=O)NC(c2ccc(C(F)(F)F)cc2)C(C(=O)OCc2ccccc2)=C1C)C(C(=O)NCCCC)c1ccc(OCC(=O)OC)c(C(=O)OC)c1` (centres undefined) was “inactive”; that for `COC(=O)[C@H](C)[C@H]1C[C@]1(C)[C@H](NC(=O)OCc1ccccc1)c1ccccc1` was “inactive”; that for `CCOC(=O)CSc1nccc(N(C)C)c1C#N` was “inactive”.
Same read-out and setting: next, `Cc1ccc(Oc2nc3ccccc3n3c(C)nnc23)cc1`: “inactive”; `COc1ccccc1N1CCN(C[C@@H]2CN3C(=O)N(C)c4ccccc4C3=N2)CC1`: “inactive”; `CCN1CCCC1CNc1ncnc2c1[nH]c1ccc(F)cc12` (centres undefined): 31.6 µM (active).
As for `O=C(O)CN(Cc1ccco1)S(=O)(=O)c1ccc(F)cc1`, the Potency result is “inactive”.
For `O=C(NCc1ccc2c(c1)OCO2)c1ccc2c(c1)C(=O)N(CC1CCCO1)C2=O` (centres undefined), the Potency entry is “inactive”.
On the same count and under the same terms, next, `CC(C)NC(=O)N1CCCC2(CCN(C(=O)c3cccn3C)CC2)C1`: “inactive”; `COCCn1nnnc1C(c1cc2ccc(OC)cc2[nH]c1=O)N1CCc2ccccc2C1` (centres undefined): “inactive”.
On to `CO[C@H]1COC(=O)[C@H](Cc2ccccc2)NC(=O)C/C=C\[C@@H](C)[C@H](OC)COC(=O)C/C=C\[C@@H]1C`, for which the activity change, negative = inhibition was -5.43% [at 11.4 µM] (inactive).
In the case of `O=C(O)c1c(Br)c(Br)c(Br)c(Br)c1C1c2ccc(O)cc2Oc2cc(O)ccc21`, the Potency was 0.794 µM (active).
The same measure, in the same setting: the value for `COc1cccc(-c2cc(NCCc3c[nH]c4ccc(OC)cc34)ncn2)c1` was “inactive”; that for `COc1ccc(C(CC(=O)O)NC(=O)Cc2ccccc2)cc1` (centres undefined) was “inactive”.
As for `O=C(NCc1ccco1)c1nc(-c2ccccc2)n(-c2ccccc2)n1`, the Potency result was “inactive”.
Same read-out and setting: next, `Cc1cc(N(C)C)cc(C)[n+]1[O-]`: “inactive”; `COC(=O)c1ccc(S(=O)(=O)c2ccc(C(=O)OC)s2)s1`: “inactive”.
The same measure, in the same setting: next, `CCCOc1cccc(C(=O)Nc2nnn(CCC)n2)c1`: “inactive”; `CCC1(C)Cc2c(sc3nc4n(c(=O)c23)CCCS4)CO1` (centres undefined): 31.6 µM (active).
The same measure, in the same setting: the value for `COC(=O)C(C)Sc1ccc2nnc(-c3cccc(F)c3)n2n1` (centres undefined) was 25.1 µM (active); that for `O=C(NCc1ccc(Cl)cc1)c1cc2c(nc3sccn32)s1` was 20 µM (active).
For the molecule `COc1ccc(Cl)cc1S(=O)(=O)N1CCN(CC(=O)C(C)(C)C)CC1`, the Potency result was “inactive”.
Still for that read-out and setting: next, `CCCC(=O)Nc1cccc(-c2cn3ccsc3n2)c1`: “inactive”.
Same read-out and setting: next, `CC(=O)c1cc2c(cc1N)OCO2`: “inactive”; `C=CC(=C)CCC=C(C)C`: “inactive”; `COc1ccc(Cn2cccc(NC(=O)Nc3ccc(C#N)cc3)c2=O)cc1`: 15.8 µM (active).
On the same count and under the same terms, next, `COc1ccc(N(Cc2cc3cc(OC)ccc3[nH]c2=O)S(C)(=O)=O)cc1`: “inactive”; `COc1ccc(OC)c(S(=O)(=O)Nc2ccccc2F)c1`: “inactive”; `Cn1c(CCN2CCCCCC2)nc2cc(NC(=O)Nc3ccccc3)ccc21`: 25.1 µM (active).
As for `COc1ccc(COC(=O)N/N=C2/C[C@@H](O)[C@@H](O)[C@@H]3[C@@H]4C(=O)N([C@@H](C)c5ccccc5)C(=O)[C@H]4CC[C@@H]23)cc1`, the activity change, negative = inhibition was -1.08% [at 11.4 µM] (inactive).
On to `Cn1cccc1C(=O)NC(=O)COC(=O)Cc1coc2ccc3ccccc3c12`, for which the Potency is 31.6 µM (active).
Same read-out and setting: the value for `c1ccc(-n2ncc3c2ncn2c(CSc4nc5ccccc5s4)nnc32)cc1` was “inactive”.
Regarding `O=C(O)c1ccc(COc2c(F)c(F)cc(F)c2F)o1`, the Potency entry was “inactive”.
Same read-out and setting: next, `CC1CC[C@@]23CCC4(C)[C@@]5(C)CCC6C(C)(C)C(O)CC[C@@]6(C)C5C=C[C@@]4(OC2=O)C3C1C` (some centres undefined): “inactive”; `CCOCCCNC(=O)c1c[nH]c2cc(C)ccc2c1=O`: “inactive”.
Same read-out and setting: the value for `CC(C)C(N)C(=O)OCCOCn1cnc2c(=O)[nH]c(N)nc21` (centres undefined) was “inactive”.
Still for that read-out and setting: next, `Cc1ccc(-c2nc(CS(=O)CC(=O)NC3CCCC3)c(C)o2)cc1` (centres undefined): “inactive”; `CSCCC(Nc1nc2ccccc2s1)C(=O)O` (centres undefined): “inactive”.
